Compounds with a hit are over-represented: about 10% of the library has one in this group of screens.
JMJD2A Tudor: inhibitors of human JMJD2A Tudor domain. AlphaScreen JMJD2A-Tudor / H3K4me3 peptide binding. Potency, µM (series often up to 114 µM), inactives show top-dose activity change, negative = inhibition, actives largely listed as inhibitors. hit rate 4.4% among 390,000; note: potency is the fitted concentration of half-maximal effect; % is set by controls: 0 for no effect and ±100 for the full control effect; nearly all actives have a fitted effect of over 50% in size
HP1b chromo inh: blocks HP1-beta chromodomain binding to methylated histone tails; P83916; AlphaScreen HP1-beta / biotin-H3K9me3 peptide binding; Potency, µM (series often up to 114 µM), without a hit: at the highest dose activity change, negative = inhibition, actives largely listed as inhibitors; hit rate 0.56% among 390,000; AID 540317; note: potency is the fitted concentration of half-maximal effect; nearly all actives have a fitted effect of over 70% in size
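AlphaScreen: HP1-beta (50 nM) preformed 30 min with biotin-H3(1-18)K9me3 peptide (50 nM) in PBS pH 7.4, 0.01% Tween-20. Compound added for 30 min at RT, then streptavidin donor/nickel chelate acceptor beads (10 ug/mL) for 30 min.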
BAZ2B block: blocks human BAZ2B; Q9UIF8; AlphaScreen BAZ2B-H3K14Ac peptide displacement; Potency, µM (titrated, usually from 114 µM), without a hit: top-dose activity change, negative = inhibition, usual class: inhibitors; hit rate 4.4% among 360,000; note: potency is the fitted concentration of half-maximal effect; % is set by controls: 0 for no effect and ±100 for the full control effect; nearly all actives have a fitted effect of over 60% in size
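BAZ2B (50 nM) with biotin-H3(5-23)K14Ac peptide (50 nM) in PBS pH 7.4, 0.01% Tween-20, preformed 30 min, then compound 30 min at room temperature; top concentration 110uM. AlphaScreen streptavidin donor/nickel chelate acceptor beads (10 ug/mL final), 20 min dark, signal read.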
Six1-Eya2 blk: inhibitors of human Six1/Eya2 interaction; Q15475+O00167; AID 651725; hit rate 0.56% among 360,000; AlphaScreen GST-Six1/His-Eya2 binding, biochemical; stronger effect = lower value; activity change, % (concentration not given with the values); in the data active = activity change below about -65%; inconclusive = mostly about -30% to -63%; note: % is set by controls: 0 for no effect and ±100 for the full control effect
Target sequence (O00167 whole entry, looked up): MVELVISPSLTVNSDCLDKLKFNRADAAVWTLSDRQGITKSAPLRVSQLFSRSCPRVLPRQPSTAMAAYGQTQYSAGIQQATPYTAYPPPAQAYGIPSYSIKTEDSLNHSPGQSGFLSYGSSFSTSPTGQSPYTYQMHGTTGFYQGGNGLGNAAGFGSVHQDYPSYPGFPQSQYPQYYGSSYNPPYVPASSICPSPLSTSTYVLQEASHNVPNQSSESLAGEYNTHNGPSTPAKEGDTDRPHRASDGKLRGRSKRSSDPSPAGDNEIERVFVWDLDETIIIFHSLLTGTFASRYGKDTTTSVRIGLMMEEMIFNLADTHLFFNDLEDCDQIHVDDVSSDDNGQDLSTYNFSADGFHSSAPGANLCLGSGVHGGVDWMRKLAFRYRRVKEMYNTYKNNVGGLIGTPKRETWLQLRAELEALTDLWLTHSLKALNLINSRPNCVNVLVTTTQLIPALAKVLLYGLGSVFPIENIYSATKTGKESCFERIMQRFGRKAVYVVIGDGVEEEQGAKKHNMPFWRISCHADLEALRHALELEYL
Target sequence (Q15475 whole entry, looked up): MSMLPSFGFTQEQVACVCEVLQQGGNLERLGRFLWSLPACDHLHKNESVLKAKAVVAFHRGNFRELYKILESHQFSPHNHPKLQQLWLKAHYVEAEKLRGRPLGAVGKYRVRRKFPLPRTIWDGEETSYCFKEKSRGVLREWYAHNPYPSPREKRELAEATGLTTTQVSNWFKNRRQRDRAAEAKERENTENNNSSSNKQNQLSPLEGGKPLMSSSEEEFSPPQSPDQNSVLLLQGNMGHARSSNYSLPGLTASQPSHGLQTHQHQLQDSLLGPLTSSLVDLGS
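Homogeneous AlphaScreen proximity assay pairing GST-Six1 with His-tagged Eya2 (added as 5X mix: 250 nM and 500 nM) in 50 mM Tris pH 8.0, 300 mM NaCl, 1 mM TCEP. Glutathione donor and nickel acceptor beads; 1 h, 37 °C, dark.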
CtBP-E1A blk: inhibitors of CtBP/E1A interaction; AlphaScreen GST-E1A/His-CtBP binding, 1536-well; stronger effect = lower value; activity change, % (no concentration beside the values); hit rate 0.49% among 340,000; AID 651724; in the data active = activity change below about -65%; inconclusive = mostly about -30% to -63%; note: % is set by controls: 0 for no effect and ±100 for the full control effect
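In 5 uL wells, 23 nL compound meets equimolar GST-E1A and His-CtBP (5X stock 125 nM each) for 2 h, 37 °C. Beads (5X, 50 ug/mL) then 1 h, 37 °C, dark.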
G9a block: blocks human histone lysine methyltransferase G9a. Q96KQ7. G9a H3K9 monomethylation, AlphaScreen, 2 h. Potency, µM (top dose mostly 102 µM), for the others: top-dose activity, negative = inhibition, usual class: inhibitors. hit rate 8.8% among 350,000; note: potency is the fitted concentration of half-maximal effect; % is set by controls: 0 for no effect and ±100 for the full control effect; nearly all actives have a fitted effect of over 75% in size
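Using a bead-based AlphaScreen, monomethylated H3K9 product from 2 h room-temperature reactions (G9a 20 nM, peptide 500 nM, SAM 20 uM) was detected with 0.5 ug/mL rabbit anti-H3K9me1 antibody.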
Starred values were filed as active, the others as inactive; ? = inconclusive; . = not tested or not shown; [ ] = another dose, or the depositor's remark. Unless noted, calls come from the whole dose curve; as a rule, active = well fitted inhibition curve with a large enough effect; inconclusive = small, poorly fitted or top-dose-only effect; inactive = no such curve, though single readings can be large or run the other way.

SMILES	JMJD2A Tudor	HP1b chromo inh	BAZ2B block	Six1-Eya2 blk	CtBP-E1A blk	G9a block
CCc1ccc(C(=O)c2cn(CC(=O)Nc3ccc4c(c3)OCCO4)c3ccc(CC)cc3c2=O)cc1	2.0%	42.8%	79.4µM*	.	.	-0.6%[59 µM]
COc1ccc(OC)c(CN2CCN(C(=O)CN3C(=O)NC4(CCCC4)C3=O)CC2)c1	-3.4%	21.9%	-5.9%	-0.6	-18.1	-4.7%
COC(=O)C1=C(C)NC(=O)C1(NC(=O)c1cc(OC)c(OC)c(OC)c1)C(F)(F)F (stereo unspecified)	-7.8%	23.7%	-18.6%	.	.	8.5%[59 µM]
COC(=O)c1ccc(/C=N/N2CCN(Cc3ccc(C)cc3C)CC2)cc1	?	-29.0%	39.8µM*	-5.3	6.7	?
C=C(C)C(=O)Nc1cccc(C2=NOC3(C2)C[C@@H](C(N)=O)N(C(=O)C2(C)CC2)C3)c1 (stereo partly specified)	2.24µM*	2.51µM*	1.58µM*	3.3	-1.0	?
Cc1cccc(N2C(=O)CC(N(O)c3ccccc3)C2=O)c1 (stereo unspecified)	-18.9%	-7.9%	-6.7%	1.1	-11.9	?
c1ccc(CNc2ncnc3ccccc23)cc1	-3.8%	42.3%	-9.8%	5.4	12.9	7.7%[59 µM]
COCCCNc1nc(=S)[nH]c2cc(OC)c(OC)cc12	-23.2%	34.4%	-25.8%	-90.2*	-95.0*	-1.8%[59 µM]
CN(C)C(=O)N1CCc2ccc([N+](=O)[O-])cc21	.	.	.	5.1	5.0	.
Cn1c(CSCc2ccccc2Cl)n[nH]c1=S	?	9.3%	-25.6%	2.7	.	.
COc1ccc(CCN2C(=O)C3CC(C)=C(C)CC3C2=O)cc1OC (stereo unspecified)	11.6%	43.9%	3.1%	2.0	4.6	7.0%
CN(C)CCCN(C(=O)c1ccc(C(=O)c2ccccc2)cc1)c1nc2cc3c(cc2s1)OCCO3	50.1µM*	-5.8%	31.6µM*	?	-21.6	.
CCN(CC)c1cccc(OCC(=O)N2c3ccccc3CC2C)c1 (stereo unspecified)	?	-14.9%	?	?	.	10µM*
COc1cc(-c2noc(CCCC(=O)NC3CCCCC3)n2)cc(OC)c1OC	-0.7%	9.2%	8.0%	2.1	3.1	2.8%[12.7 µM]
CCCCn1c(N)c(N(CCOC)C(=O)c2cc(-c3ccc(C)cc3)nc3ccccc23)c(=O)[nH]c1=O	-3.6%	35.3%	6.2%	7.1	-1.1	-17.9%[0.501 µM]
CS(=O)(=O)/C(C#N)=C\c1cnc(S(=O)(=O)c2ccccc2)s1	.	.	50.1µM*	.	.	1µM*
CCN(CC)C(=O)Cn1c(=O)n(-c2ccc(Cl)cc2)c(=O)c2c3c(sc21)CCC3	-14.0%	14.9%	5.0%	.	.	-2.2%[59 µM]
Cc1cc(C)c(C(=O)N2CCCC(Nc3ccc(C)c(C)c3)C2)o1 (stereo unspecified)	?	-31.8%	?	-18.0	-15.7	-47.7%[59 µM]
CC1=C(c2ccc(C)cc2)S(=O)(=O)NC1=NCc1cccc(F)c1	-27.5%	8.5%	?	.	.	-44.0%[59 µM]
CC1(C(=O)NS(=O)(=O)c2ccc(C#N)cc2)CCN1C(=O)Cc1ccc(-c2ccccc2)cc1 (stereo unspecified)	.	.	.	1.2	3.5	.
COc1ccc(C2c3c(ncn(CCN4CCOCC4)c3=N)Oc3ccc4ccccc4c32)cc1 (stereo unspecified)	?	-0.5%	-37.5%	-16.3	-29.7	23.3%[12.7 µM]
C/C(=N\NC(=S)Nc1cc(S(=O)(=O)N2CCOCC2)ccc1Cl)c1ccc(N2CCOCC2)cc1	-28.4%	-2.4%	-21.3%	-0.7	-21.3	31.6µM*
CSc1nc(C(=O)N2CCc3c([nH]c4ccccc34)C2c2ccccn2)cs1 (stereo unspecified)	50.1µM*	-18.8%	31.6µM*	-13.4	-10.3	?
O=C(Nc1cccc(C(F)(F)F)c1)c1cccnc1N1CCN(c2ccccc2)CC1	79.4µM*	14.2%	50.1µM*	-11.6	-20.2	?

Screening results from PubChem BioAssay.
